The test system of test [1] is Plasmodium falciparum Sir2 (PF13_0152, Sir2A). The test can be described thus: pfSir2 binders on small-molecule microarrays, primary screen, biochemical, small-molecule microarray, 635 nm fluorescence (AID 1098).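 Note: score merges spot fluorescence intensity with its signal-to-noise ratio.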 Conditions: small-molecule microarray binding, fluorescence 635 nm; higher = more signal.
The nature of test [2]: small-molecule microarray binders of probe aDKK1, primary screen, biochemical, biotinylated probe, 635/667 nm fluorescence (AID 1099).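 Note: score merges 667nm spot fluorescence with signal to noise across triplicate slides.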 Conditions: higher = more signal.
Test [3] is described as follows: small-molecule microarray binders of probe aCHRDL2, primary screen, biochemical, biotinylated probe, 635/667 nm fluorescence (AID 1100). Conditions: higher = more signal.
The nature of test [4]: splicing luciferase reporter signal modulators, primary screen, spliceosome inhibition project, cell-based, HEK293, splice +/- reporter (AID 1101).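 Note: HEK293 cells carrying a splicing-competent luciferase reporter gene; test concentration not given here.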 Conditions: luminescence, 24 h, higher = more signal, called active from +8 up or from −8 down. On the technique in general: Reporter assays use an easily measured gene product as a stand-in for the process of interest.
The target of test [5] is Fibroblast growth factor 10 (Homo sapiens) (UniProt O15520). Kind of test: FGF10 binders on small-molecule microarrays, primary screen, biochemical, small-molecule microarray, 635 nm fluorescence (AID 1102). Conditions: FGF10 binding, fluorescence 635 nm, higher = more signal.
Chain of Fibroblast growth factor 10 (Homo sapiens) (O15520 whole entry, looked up): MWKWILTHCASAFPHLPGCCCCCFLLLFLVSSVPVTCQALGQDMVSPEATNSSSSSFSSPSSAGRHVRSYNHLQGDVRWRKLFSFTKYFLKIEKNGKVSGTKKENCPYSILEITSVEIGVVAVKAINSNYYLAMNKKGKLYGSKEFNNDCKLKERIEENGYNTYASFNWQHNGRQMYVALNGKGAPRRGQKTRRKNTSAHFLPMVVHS
Test [6] concerns glycogen synthase kinase-3 (GSK3A per assay name; protocol says GSK3B). The test can be described thus: GSK3 binders on small-molecule microarrays, primary screen, biochemical, small-molecule microarray, 635 nm fluorescence, GSK3A (AID 1103). Note: the record names both GSK3A and GSK3B. Conditions: small-molecule microarray binding, fluorescence 635 nm; higher = more signal.
Test [7] deals with Epidermal growth factor receptor (Homo sapiens) (UniProt P00533). The test can be described thus: EGFR binders on small-molecule microarrays, primary screen, biochemical, small-molecule microarray, 635 nm fluorescence (AID 1104).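 Note: score merges 667 nm emission intensity with spot signal to noise over triplicate slides.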 Conditions: EGFR binding, higher = more signal.
Chain of Epidermal growth factor receptor (Homo sapiens) (P00533 whole entry, looked up): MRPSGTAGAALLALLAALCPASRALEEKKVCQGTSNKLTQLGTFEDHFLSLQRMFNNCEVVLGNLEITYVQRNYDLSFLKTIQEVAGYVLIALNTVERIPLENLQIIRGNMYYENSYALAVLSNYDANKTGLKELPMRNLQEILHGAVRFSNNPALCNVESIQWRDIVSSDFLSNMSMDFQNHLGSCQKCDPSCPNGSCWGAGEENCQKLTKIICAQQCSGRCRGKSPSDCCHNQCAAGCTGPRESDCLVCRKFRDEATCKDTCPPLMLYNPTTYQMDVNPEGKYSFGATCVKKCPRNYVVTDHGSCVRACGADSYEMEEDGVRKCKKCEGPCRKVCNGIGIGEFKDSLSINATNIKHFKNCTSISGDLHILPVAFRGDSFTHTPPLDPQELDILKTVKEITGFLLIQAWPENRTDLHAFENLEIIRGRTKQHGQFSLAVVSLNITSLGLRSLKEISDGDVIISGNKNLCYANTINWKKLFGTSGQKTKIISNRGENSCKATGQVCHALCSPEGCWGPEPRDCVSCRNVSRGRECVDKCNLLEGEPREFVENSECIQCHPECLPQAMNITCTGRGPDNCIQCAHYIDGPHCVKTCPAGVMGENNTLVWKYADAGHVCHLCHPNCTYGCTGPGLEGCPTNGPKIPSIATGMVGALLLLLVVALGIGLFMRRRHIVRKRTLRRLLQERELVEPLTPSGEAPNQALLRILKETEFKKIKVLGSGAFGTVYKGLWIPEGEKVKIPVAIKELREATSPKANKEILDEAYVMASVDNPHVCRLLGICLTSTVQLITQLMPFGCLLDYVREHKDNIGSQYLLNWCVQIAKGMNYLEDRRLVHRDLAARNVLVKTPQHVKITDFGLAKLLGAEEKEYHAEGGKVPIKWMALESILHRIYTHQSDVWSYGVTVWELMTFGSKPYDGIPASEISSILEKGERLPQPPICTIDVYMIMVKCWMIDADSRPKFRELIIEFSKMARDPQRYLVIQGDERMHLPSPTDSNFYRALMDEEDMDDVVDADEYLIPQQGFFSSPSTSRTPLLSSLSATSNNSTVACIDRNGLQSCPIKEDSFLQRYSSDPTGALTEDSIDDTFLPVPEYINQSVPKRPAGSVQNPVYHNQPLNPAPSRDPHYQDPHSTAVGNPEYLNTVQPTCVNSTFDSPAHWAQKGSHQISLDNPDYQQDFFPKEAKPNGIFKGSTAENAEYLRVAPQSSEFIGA
The target of test [8] is Follistatin-related protein 3 (Homo sapiens) (UniProt O95633). The test can be described thus: FSTL3 binders on small-molecule microarrays, primary screen, biochemical, small-molecule microarray, 635 nm fluorescence (AID 1105).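 Note: score merges emission near 667 nm and signal to noise per printed spot across three slides.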 Conditions: FSTL3 binding, higher = more signal.
Chain of Follistatin-related protein 3 (Homo sapiens) (O95633 whole entry, looked up): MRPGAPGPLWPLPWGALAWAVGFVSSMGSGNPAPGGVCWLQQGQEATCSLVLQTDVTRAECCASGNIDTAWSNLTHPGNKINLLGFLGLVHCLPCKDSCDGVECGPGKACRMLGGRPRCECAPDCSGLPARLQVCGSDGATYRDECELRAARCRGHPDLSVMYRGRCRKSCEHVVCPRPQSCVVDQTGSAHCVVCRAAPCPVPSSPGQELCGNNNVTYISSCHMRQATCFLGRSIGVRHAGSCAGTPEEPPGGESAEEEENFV
Test [9] deals with Dickkopf-related protein 1 (Homo sapiens) (UniProt O94907). Kind of test: DKK1 binders on small-molecule microarrays, primary screen, biochemical, small-molecule microarray, 635 nm fluorescence scan (AID 1106).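 Note: score merges emission near 667 nm with signal to noise over three replicate slides.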 As to conditions: DKK1 binding, higher = more signal.
Chain of Dickkopf-related protein 1 (Homo sapiens) (O94907 whole entry, looked up): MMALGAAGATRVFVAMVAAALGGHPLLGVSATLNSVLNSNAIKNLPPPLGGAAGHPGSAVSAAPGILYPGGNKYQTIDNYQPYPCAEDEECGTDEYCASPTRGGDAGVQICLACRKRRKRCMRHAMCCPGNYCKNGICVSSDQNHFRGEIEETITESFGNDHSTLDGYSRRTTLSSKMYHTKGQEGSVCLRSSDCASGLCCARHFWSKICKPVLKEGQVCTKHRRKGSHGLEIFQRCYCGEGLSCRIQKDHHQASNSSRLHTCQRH
Test [10] concerns Inhibin beta A chain (activin A). Kind of test: INHBA (activin A) binders on microarrays, primary screen, biochemical, small-molecule microarray, 635 nm fluorescence scan (AID 1107).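 Note: mouse activin A protein probed at 4.33 µg/mL on printed slides; score merges bound-protein fluorescence near 667 nm with spot signal-to-noise.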 As to conditions: small-molecule microarray binding, higher = more signal.
The test system of test [11] is Human papillomavirus type 1a protein E7 (residues 44-93). The test can be described thus: HPV1a E7 fragment binders on microarrays, primary screen, biochemical, small-molecule microarray, residues 44-93, 635 nm fluorescence (AID 1108).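 Note: E7 fragment applied at 1 µg/mL in TBST for 1 h at 4 C; score combines spot fluorescence with its signal to noise ratio.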 Conditions: small-molecule microarray binding, fluorescence 635 nm; higher = more signal.
A short description of test [12]: modulators of HCV replicon luciferase signal, primary screen, HCV replication inhibitor project, Huh7 cells, luciferase reporter (AID 1109).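 Note: huh7 hepatoma cells harbouring a luciferase neomycin HCV replicon reporter; luciferase luminescence as measure of HCV replicon replication; test concentration not given here.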 Conditions: 48 h, higher = more signal. A general note: In antiviral work, replicon cells carry a viral genome segment that copies itself.
Test [13] has as its target Left-right determination factor 2 (Homo sapiens) (UniProt O00292). The test can be described thus: LEFTY2 binders on small-molecule microarrays, primary screen, biochemical, small-molecule microarray, 635 nm fluorescence scan (AID 1110). As to conditions: LEFTY2 binding, higher = more signal.
Test [14] has as its target Calmodulin-1 (Homo sapiens) (UniProt P0DP23). Kind of test: CALM1 binders on microarrays, EGTA buffer, profiling panel, biochemical, small-molecule microarray, Cy5-labelled CALM1 (AID 1111).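 Note: labelled calmodulin applied in Tris saline Tween buffer holding calcium plus EGTA and DTT.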 Conditions: Cy5-CALM1 binding fluorescence, higher = more signal.
For test [15] the target is unchanged. The test can be described thus: calcium-bound CALM1 binders on microarrays, profiling panel, artefact control for SMM control-protein annotation, biochemical, small-molecule microarray, Cy5-labelled CALM1, plus calcium (AID 1112).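 Note: score merges spot fluorescence with signal to noise from triplicate slides.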 As to conditions: Cy5-CALM1 binding fluorescence, higher = more signal.
Test [16] in a line: small-molecule microarray binders of probe aWnt5a, primary screen, biochemical, biotinylated probe, 635/667 nm fluorescence (AID 1113).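 Note: score merges 667 nm fluorescence intensity with signal-to-noise per printed feature.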 As to conditions: higher = more signal.
Test [17] in a line: small-molecule microarray binders of probe aShh, primary screen, biochemical, biotinylated probe, 635/667 nm fluorescence (AID 1114).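 Note: probe is biotin-labelled aShh protein from a stem cell growth factor screen; measures binding of labelled protein to compounds printed on the slide; score merges feature fluorescence at 667 nm with signal-to-noise.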 Conditions: higher = more signal.
A short description of test [18]: small-molecule microarray binders of probe aNog, primary screen, biochemical, biotinylated probe, 635/667 nm fluorescence (AID 1115).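 Note: probe is biotinylated aNog protein used at 0.15 µg/mL for 1 h at 4 C; z-score combines 667 nm fluorescence of each spot with its signal to noise.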 Conditions: higher = more signal.
Test [19] deals with Torsin-1A-interacting protein 1 (Homo sapiens) (UniProt Q5JTV8). The test can be described thus: LAP1 binders from COS7 cell lysate, primary screen, small-molecule microarray, 635/667 nm fluorescence (AID 1116). As to conditions: COS7-hLAP1 lysate binding, 635 nm fluorescence, higher = more signal.
Chain of Torsin-1A-interacting protein 1 (Homo sapiens) (Q5JTV8 whole entry, looked up): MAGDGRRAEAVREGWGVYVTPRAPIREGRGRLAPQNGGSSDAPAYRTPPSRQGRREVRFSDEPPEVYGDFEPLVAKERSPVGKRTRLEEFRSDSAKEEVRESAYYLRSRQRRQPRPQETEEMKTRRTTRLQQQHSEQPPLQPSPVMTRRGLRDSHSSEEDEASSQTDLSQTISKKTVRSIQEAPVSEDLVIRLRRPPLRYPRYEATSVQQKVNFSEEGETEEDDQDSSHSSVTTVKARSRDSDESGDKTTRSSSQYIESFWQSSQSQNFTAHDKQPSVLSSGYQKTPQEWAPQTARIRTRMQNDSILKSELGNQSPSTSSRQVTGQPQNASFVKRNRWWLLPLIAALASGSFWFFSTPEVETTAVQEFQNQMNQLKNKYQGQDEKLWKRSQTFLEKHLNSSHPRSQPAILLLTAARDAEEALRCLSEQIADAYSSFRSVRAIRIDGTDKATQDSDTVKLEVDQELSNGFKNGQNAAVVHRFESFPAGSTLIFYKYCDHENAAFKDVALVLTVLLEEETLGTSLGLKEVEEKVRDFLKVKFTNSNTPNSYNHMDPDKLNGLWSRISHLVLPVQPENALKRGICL
In test [20] the target is Alpha-bungarotoxin (Bungarus multicinctus) (UniProt P60615). The test can be described thus: alpha-bungarotoxin binders on microarray, profiling panel, artefact control for SMM control protein annotation, biochemical, small-molecule microarray, Alexa647 label, 635/667 nm fluorescence (AID 1117). Conditions: alpha-BTX-A647 binding fluorescence, higher = more signal.
Chain of Alpha-bungarotoxin (Bungarus multicinctus) (P60615 whole entry, looked up): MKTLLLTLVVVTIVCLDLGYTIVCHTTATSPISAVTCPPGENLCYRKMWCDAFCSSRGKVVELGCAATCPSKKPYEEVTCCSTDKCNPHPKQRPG

Seven compounds from PubChem BioAssay can be followed below.

Molecules are shown by their SMILES. The source made the active and inactive calls.

Chain of Left-right determination factor 2 (Homo sapiens) (O00292 whole entry, looked up): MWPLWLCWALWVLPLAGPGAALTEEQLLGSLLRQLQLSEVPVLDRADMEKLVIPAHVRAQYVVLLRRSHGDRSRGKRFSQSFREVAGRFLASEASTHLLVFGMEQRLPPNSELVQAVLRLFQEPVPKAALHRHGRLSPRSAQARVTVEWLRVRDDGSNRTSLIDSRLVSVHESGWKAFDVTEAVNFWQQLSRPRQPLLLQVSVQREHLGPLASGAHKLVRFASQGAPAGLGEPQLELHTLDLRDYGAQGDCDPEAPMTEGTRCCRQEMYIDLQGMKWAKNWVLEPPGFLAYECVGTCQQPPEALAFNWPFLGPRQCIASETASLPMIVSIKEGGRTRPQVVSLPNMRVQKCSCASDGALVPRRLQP

For `C=CCOC(=O)[C@H]1[C@@H]2C(=O)O[C@@H](c3ccccc3)[C@@H](c3ccccc3)N2[C@@H](c2ccc(OCCOC(=O)[C@@H]3C[C@@H]4C(=O)N5CCC[C@H]5C(=O)N4[C@@H]3c3cccc(OCCO)c3)cc2)[C@]12C(=O)Nc1ccc(I)cc12`, the composite z-score in test [1] is 1.59; in test [2] it was -0.214; in [3] it was -0.158; in test [5], 1.42; in test [6], 1.15; in [7], 0.702. For the same compound, the composite z-score in test [8] came to 1.39; in test [9], 1.2; in test [10] it was 0.76; in test [11], 1.39; in test [13], 0.872; in test [14] it was 0.784. Moreover, the composite z-score is -0.0883 in [15]; -0.0758 in [16]; 0.0098 in test [17]; 0.935 in test [18]; -0.571 in test [19]; 1.39 in test [20]. For the same compound, the z-score in test [4] is 0.0567 (inactive); in [12] it was -1.46.

For `COCC(=C=CC[C@H](O)c1ccccc1OCCO)CCO`, the composite z-score in [1] was 1.52; in test [2] it was 0.0439; in [3], -0.423; in [5] it was 0.919; in [6] it was 0.485; in [7], -0.865. The composite z-score is 0.612 in [8]; 0.274 in [9]; 0.564 in test [10]; 0.0008 in [11]; -0.378 in test [13]; -0.0866 in test [14]. For the same compound, the composite z-score in test [15] is -0.037; in test [16], -0.096; in [17] it was 0.0723; in test [18], 0.509; in test [19], 1.34; in [20] it was 0.804. In addition, the z-score in [4] is 0.338 (inactive); in test [12] it was -0.266.

For the compound `C=CCC(OC(C)=O)[C@@H]1[C@@H](N(Cc2ccc(-c3cccc(C(F)(F)F)c3)o2)C(=O)Cc2ccc(OC)cc2)c2cc(OCCCO)ccc2N1C(=O)c1ccc2ccccc2c1` (stereo not given in full), the composite z-score was 0.403 in [1]; -0.179 in test [2]; 0.577 in test [3]; -0.344 in test [5]; -1.46 in test [6]; -0.488 in [7]. Also, the composite z-score in test [8] is 0.195; in [9] it was -0.298; in test [10], 1.39; in [11], -0.759; in test [13] it was -0.394; in test [14], -0.477. Further, the composite z-score was -0.506 in test [15]; -0.124 in test [16]; -0.214 in test [17]; -0.261 in test [18]; -0.157 in test [19]; -0.0185 in test [20]. Besides, the z-score in [4] was -0.814 (inactive); in test [12], 0.613.

As to `COC(=O)[C@@]1(Cc2ccc(OC)cc2)[C@H]2c3cc(C(=O)N4CCCC4)n(CCSCCO)c3C[C@H]2CN1C(=O)c1ccccc1`, the composite z-score came to 0.45 in [1]; 0.852 in test [2]; 1.21 in [3]; 0.556 in [5]; 0.541 in test [6]; 0.0009 in test [7]. The composite z-score in test [8] is -0.17; in [9], -0.984; in [10], 0.435; in test [11] it was 1.37; in test [13] it was -0.641; in test [14], 1.66. The composite z-score came out at 0.644 in test [15]; 0.151 in test [16]; 0.0039 in test [17]; 2.04 in [18]; 1.01 in test [19]; 1.22 in test [20]. Also, the figures for the z-score in [4] and in [12] were -0.657 (inactive) and -1.48, respectively.

Regarding `OB1C=CCC(CCc2ccccc2)O1` (stereo not given), the composite z-score in test [1] was 1.57; in test [2], -0.246; in test [3], 0.0796; in [5], -0.184; in test [6], -0.428; in [7] it was 0.0835. For the same compound, the composite z-score in [8] is -0.544; in test [9], -0.191; in test [10], 1.67; in test [11], -1.86; in test [13], -0.32; in test [14], -0.961. In addition, the composite z-score in [15] is -0.455; in [16] it was -0.263; in [17], -0.117; in test [18] it was -0.39; in [19], 0.363; in [20] it was -0.725. Also, the z-score in test [4] is -0.817 (inactive); in test [12], 1.1.

Take `COc1cc2c(cc1O)C(c1cccs1)N(Cc1cccc(OC(F)(F)F)c1)CC2` (stereo not given): the composite z-score in test [1] is 1.77; in test [2] it was -0.293; in [3] it was 0.154; in [5] it was -0.153; in test [6] it was -0.0228; in test [7], -0.0017. The composite z-score was 0.105 in [8]; -0.183 in test [9]; 1.41 in test [10]; 1.14 in [11]; 0.0446 in test [13]; 0.0759 in [14]. Also, the composite z-score in [15] was -0.194; in test [16], -0.0545; in test [17], -0.0709; in test [18], 0.0953; in [19], 0.0117; in test [20], 0.422. The results for the z-score in test [4] and in test [12] were 0.965 (inactive) and -1.75, respectively.

Take `COCC(=C=CC[C@H](O)c1cccc(OCCO)c1)CCO`: the composite z-score in test [1] was 0.34; in test [2] it was -0.0405; in test [3] it was -0.101; in test [5], 0.569; in test [6] it was -0.218; in [7], -0.0436. In addition, the composite z-score in test [8] was 0.688; in test [9] it was 0.0241; in test [10], 0.177; in [11], 1.02; in test [13], 0.0075; in [14] it was -0.488. In addition, the composite z-score in test [15] was -0.487; in [16], -0.127; in [17], -0.156; in [18], 0.0395; in test [19] it was -0.0815; in [20], -0.113. In addition, the z-score was 0.105 (inactive) in test [4] and -0.119 in [12].
